From PubChem BioAssay (NCATS) come the findings set out here.

Records with an inconclusive call do not appear. Activity calls are given as the source filed them. The call rests on the fitted dose curve; in most records, active means well fitted inhibition curve with a large enough effect; inconclusive means small, poorly fitted or top-dose-only effect; inactive means flat fitted curve, though single readings scatter.

Test system in one assay: not listed separately
The assay can be described thus: qHTS Assay for Lipid Storage Modulators (AID 1519). The settings on record: Drosophila S3 cells, BODIPY lipid droplet/cell ratio, laser cytometry; measured here: lipid channel max response; cells loaded with oleic acid. The procedure, abridged:
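Cells seeded at 5,000 per well were treated with compounds over a concentration series and loaded with oleic acid (400 uM, as added). Lipid droplet fluorescence (488 nm excitation, 500-530 nm channel) was read by laser-scanning cytometry and normalized to 20 uM Triacsin C.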
For the molecule `COc1cc(O)cc(OC)c1OC`, the max response is -12.4%.

In the case of `O=C(NC1CCCCC1)NC1CCCCC1`, the max response was 30.7%.

As to `COc1ccc(CCC(=O)c2c(O)cc(OC3OC(CO)C(O)C(O)C3O[C@@H]3OC(C)C(O)C(O)C3O)cc2O)cc1O` (some centres not stated), the max response worked out at 14.6%.

For the molecule `CC1CC2C3CCC4=CC(=O)C=C[C@]4(C)[C@@]3(Cl)C(O)C[C@]2(C)C1(OC(=O)c1ccco1)C(=O)CCl` (some centres not stated), the max response was determined as 6.32%.

`CC1(C)C[C@@H]2C(=O)CCC3O[C@@]3(C)CCC21` (some centres not stated): the max response amounted to 26.4%.

In the case of `CC1(C)CC23C(=O)CCC(O)C2(C)CCC13` (configuration not stated), the max response came to 10.8%.

As to `COc1cc2cc[n+]3cc4c(OC)c(OC)ccc4cc3c2cc1OC`, the max response was determined as 39.6%.

With `COc1ccc(-c2cc(=O)c3c(O)c(OC)c(OC)c(OC)c3o2)cc1OC`, the max response was -17.8%.

As to `COC(=O)C1OC(=O)C2O[C@@]23[C@]2(C)C(OC(C)=O)CC4C(C)(C)C(=O)CC[C@]4(C)C2CC[C@@]13C` (some centres not stated), the max response amounted to 4.55%.

`CC(=O)OC1CC2C(C)(C)C=CC(=O)[C@@]2(C)C2CC[C@@]3(C)C(c4ccoc4)OC(=O)C4OC43[C@]12C` (some centres not stated): the max response was -1.42%.

In the case of `CCOC(=O)c1c(C)cc(O)c(C=O)c1O`, the max response is 3.24%.

As for `C[C@@H]1CCC2[C@](C)(CO)C(O)CC[C@@]2(C)[C@@]12CC[C@](CO)(CCO)O2` (some centres not stated), the max response came out at 17.7%.

On to `O=C(/C=C/c1ccccc1)c1ccc(O)cc1`, for which the max response came to 2.04%.

Consider `CC(=O)OC1CC2C(C)(C)C(=O)[C@@H]3OC3[C@@]2(C)C2CC[C@]3(C)C(=CC(=O)OC3c3ccoc3)[C@]12C` (some centres not stated), for which the max response was 25.7%.

Turning to `Cc1cc(=O)oc2c(O)c(O)ccc12`, the max response was -9.34%.

Consider `COc1ccc(-c2coc3cc(OC(C)=O)cc(OC(C)=O)c3c2=O)cc1`, for which the max response is 2.84%.

For `COc1ccc(C(=O)c2ccc(O)cc2)c(O)c1O`, the max response is 8.25%.

With `CC12CCC3C(=CCc4cc(O)ccc43)C1CCC2=O` (configuration not stated), the max response is -6.28%.

For the molecule `CC(=O)OC1CC(OC(C)=O)[C@]2(C)C(CC(=O)[C@]3(C)C2CC[C@@]2(C)C(C(=O)O)OC(=O)C4OC423)C1(C)C` (some centres not stated), the max response is 15.4%.

For the molecule `COC1=CC(=O)C(C(=O)c2ccccc2)=CC1=O`, the max response was 25.8%.

On to `CC(Oc1ccccc1)C(=O)NC1C(=O)N2C(C(=O)O)C(C)(C)S[C@@H]12` (some centres not stated), for which the max response worked out at 21.7%.

In the case of `CC(=O)O[C@](C)(CCC=C(C)C)C1CC=C(C)CC1` (some centres not stated), the max response was 22%.

The target of another assay is Ubiquitin carboxyl-terminal hydrolase 1 (Homo sapiens) (UniProt O94782). Nature of the assay: Inhibitors of USP1/UAF1: Pilot qHTS (AID 504865).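 Further: rhodamine fluorescence freed from ubiquitin-rhodamine substrate followed over time; top concentration of the series differs between compounds; on the % scale 0 is the no-effect control and ±100 the full control effect; nearly all actives have a fitted effect of over 35% in size.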 The settings on record: purified USP1/UAF1, Ub-rhodamine cleavage fluorescence; series mostly up to 114 µM; activity change, negative = inhibition: at the top concentration. In short, it runs like this: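 USP1/UAF1 complex at 1 nM preincubated 15 min at room temperature with compound, then Ub-Rho substrate added at 150 nM final. Fluorescence (480/540 nm) read kinetically in 50 mM HEPES pH 7.8, 0.5 mM EDTA, 1 mM TCEP, 0.1 mg/ml BSA, 0.01% Tween-20.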
Sequence of Ubiquitin carboxyl-terminal hydrolase 1 (Homo sapiens) (O94782 whole entry, looked up): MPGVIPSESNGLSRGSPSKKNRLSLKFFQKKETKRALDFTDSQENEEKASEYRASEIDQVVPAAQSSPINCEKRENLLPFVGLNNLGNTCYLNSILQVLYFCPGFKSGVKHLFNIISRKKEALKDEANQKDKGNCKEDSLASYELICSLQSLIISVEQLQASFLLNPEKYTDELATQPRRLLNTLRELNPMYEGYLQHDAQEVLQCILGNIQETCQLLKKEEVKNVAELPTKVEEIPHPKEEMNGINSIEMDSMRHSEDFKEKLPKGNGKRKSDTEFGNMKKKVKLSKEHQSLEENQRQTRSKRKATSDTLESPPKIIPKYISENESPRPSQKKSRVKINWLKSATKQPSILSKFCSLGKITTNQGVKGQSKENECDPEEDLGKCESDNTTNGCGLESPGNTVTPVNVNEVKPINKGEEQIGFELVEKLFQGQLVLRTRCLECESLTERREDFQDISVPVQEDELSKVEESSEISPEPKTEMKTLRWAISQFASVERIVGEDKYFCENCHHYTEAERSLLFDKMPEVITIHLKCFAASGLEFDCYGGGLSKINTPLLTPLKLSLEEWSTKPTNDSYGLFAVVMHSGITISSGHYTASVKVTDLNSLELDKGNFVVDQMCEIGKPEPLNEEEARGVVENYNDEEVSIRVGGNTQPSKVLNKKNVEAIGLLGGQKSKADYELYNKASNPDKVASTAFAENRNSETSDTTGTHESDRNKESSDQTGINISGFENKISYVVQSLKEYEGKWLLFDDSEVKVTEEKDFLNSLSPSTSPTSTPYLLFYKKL
On the technique in general: Quantitative high-throughput screening tests each substance at several concentrations.
With `COc1cc(OC)c(C(C)=O)c(O)c1C`, the “activity change, negative = inhibition” value is -4.13% (inactive).

In the case of `COc1ccc(-c2coc3c(O)c(OC)ccc3c2=O)cc1`, the “activity change, negative = inhibition” value is -4.89% (inactive).

As for `COc1cc(O)c(C)c(O)c1`, the “activity change, negative = inhibition” value was -9.98% (inactive).

For `C=C1CCC(=O)C(C)CCC2C1CC2(C)C` (configuration not stated), the “activity change, negative = inhibition” value was -2.14% (inactive).

`CCCCN1CCCCC1C(=O)Nc1c(C)cccc1C` (configuration not stated): the “activity change, negative = inhibition” value was -7.51% (inactive).

For the molecule `CC1(C)C(O)C=C[C@@]2(C)C1CC(=O)O[C@@]1(C)C3=CC(=O)OC(c4ccoc4)[C@]3(C)CCC21` (some centres not stated), the “activity change, negative = inhibition” value is -14.5% (inactive).

For `C=C1C(=O)OC2CC1C(OC(C)=O)CC(C)=CCCC(C)=CCC[C@@]2(C)O` (some centres not stated), the “activity change, negative = inhibition” value is -10.8% (inactive).

As for `CC1(C)CC2C1CCC1(C)OC1CCC2(C)O` (configuration not stated), the “activity change, negative = inhibition” value is -9.77% (inactive).

Take `C#C[C@]1(O)CCC2C3CCC4=Cc5oncc5C[C@@]4(C)C3CC[C@@]21C` (some centres not stated): the “activity change, negative = inhibition” value was -7.95% (inactive).

On to `Cc1cc(O)c(C=O)c(O)c1C(=O)O`, for which the “activity change, negative = inhibition” value was -9.07% (inactive).

Turning to `COC(=O)CC1C(C)(C)C(OC(C)=O)[C@@]2(O)C=C3C4CC(=O)OC(c5ccoc5)[C@]4(C)CCC3[C@@]1(C)C2=O` (some centres not stated), the “activity change, negative = inhibition” value is -11% (inactive).

Take `C=CC(C1=CC(=O)C=CC1=O)c1ccccc1` (configuration not stated): the “activity change, negative = inhibition” value was -12.8% (inactive).

Take `CC(=O)C1CCC2C3CC(C)C4=CC(=O)CC[C@@]4(C)C3C(O)C[C@@]12C` (some centres not stated): the “activity change, negative = inhibition” value is -12.5% (inactive).

`CO[C@]12CC(COC(=O)c3cncc(Br)c3)CN(C)[C@@H]1Cc1cn(C)c3cccc2c13` (some centres not stated): the “activity change, negative = inhibition” value is -12.7% (inactive).

Take `CCOC(=O)C(Cc1ccc(O)cc1)NC(C)=O` (configuration not stated): the “activity change, negative = inhibition” value was -6.14% (inactive).

Consider `COc1ccc(-c2coc3cc(O)ccc3c2=O)c(OC)c1`, for which the “activity change, negative = inhibition” value was -9.67% (inactive).

On to `COC(=O)CC1C(C)(C)C(OC(C)=O)C2CC3=C4CC(=O)OC(c5ccoc5)[C@]4(C)CCC3[C@@]1(C)C2=O` (some centres not stated), for which the “activity change, negative = inhibition” value is -10.6% (inactive).

On to `COC(=O)c1cc(OC)c(=O)c2c(OC)c(OC)ccc2c1`, for which the “activity change, negative = inhibition” value was -6.38% (inactive).

In the case of `COc1cc(O)cc(OC)c1OC`, the “activity change, negative = inhibition” value is -2.57% (inactive).

With `O=C(NC1CCCCC1)NC1CCCCC1`, the “activity change, negative = inhibition” value was -2.56% (inactive).

As for `COc1ccc(CCC(=O)c2c(O)cc(OC3OC(CO)C(O)C(O)C3O[C@@H]3OC(C)C(O)C(O)C3O)cc2O)cc1O` (some centres not stated), the “activity change, negative = inhibition” value was 0.0428% (inactive).

`CC1CC2C3CCC4=CC(=O)C=C[C@]4(C)[C@@]3(Cl)C(O)C[C@]2(C)C1(OC(=O)c1ccco1)C(=O)CCl` (some centres not stated): the “activity change, negative = inhibition” value was -6.65% (inactive).

As to `CC1(C)C[C@@H]2C(=O)CCC3O[C@@]3(C)CCC21` (some centres not stated), the “activity change, negative = inhibition” value is -5.3% (inactive).

Turning to `CC1(C)CC23C(=O)CCC(O)C2(C)CCC13` (configuration not stated), the “activity change, negative = inhibition” value was -5.42% (inactive).

`COc1cc2cc[n+]3cc4c(OC)c(OC)ccc4cc3c2cc1OC`: the “activity change, negative = inhibition” value is 3.63% (inactive).
